# Screening data from PubChem.
# Most compounds without a hit are left out; they make up all but 1.2% or so of the library.
# RXFP1 agonist: qHTS Assay for Agonists of the Relaxin Receptor RXFP1 | HEK293T-RXFP1 cAMP TR-FRET, 30 min; response scale: percent of porcine relaxin response, buffer zero | Potency, µM (top dose mostly 57.5 µM), for the others: at the top dose activation, actives largely listed as activators | 0.3% of 370,000 active | AID 2676, 2010; active = well fitted activation curve with a large enough effect; inconclusive = small, poorly fitted or top-dose-only effect; also: potency is read from the fitted curve at half-maximal effect; % is scaled to controls: 0 for no effect and ±100 for the full control effect; nearly all actives have a fitted effect of over 60% in size
# Target sequence (Q9HBX9 whole entry, looked up): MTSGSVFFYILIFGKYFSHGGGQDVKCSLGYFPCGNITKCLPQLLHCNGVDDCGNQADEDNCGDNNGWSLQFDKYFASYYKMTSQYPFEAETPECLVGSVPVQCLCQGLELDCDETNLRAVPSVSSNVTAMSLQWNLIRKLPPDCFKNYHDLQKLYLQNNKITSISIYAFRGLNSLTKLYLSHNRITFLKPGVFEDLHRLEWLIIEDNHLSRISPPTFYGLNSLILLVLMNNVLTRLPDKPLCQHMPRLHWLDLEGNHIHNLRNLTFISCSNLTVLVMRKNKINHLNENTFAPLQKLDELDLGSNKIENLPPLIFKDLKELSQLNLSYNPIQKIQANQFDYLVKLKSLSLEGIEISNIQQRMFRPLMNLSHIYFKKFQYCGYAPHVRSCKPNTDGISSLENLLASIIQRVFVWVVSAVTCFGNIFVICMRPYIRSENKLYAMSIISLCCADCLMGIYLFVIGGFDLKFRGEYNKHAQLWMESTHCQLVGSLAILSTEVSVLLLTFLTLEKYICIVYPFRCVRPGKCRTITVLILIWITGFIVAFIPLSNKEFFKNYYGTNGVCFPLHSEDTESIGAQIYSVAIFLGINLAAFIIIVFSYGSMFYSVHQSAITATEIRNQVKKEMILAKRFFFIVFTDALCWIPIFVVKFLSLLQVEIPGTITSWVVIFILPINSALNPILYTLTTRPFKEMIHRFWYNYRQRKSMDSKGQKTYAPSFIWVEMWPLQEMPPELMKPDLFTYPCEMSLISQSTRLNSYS
#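 Agonist response is measured as cAMP accumulation in an RXFP1-transfected HEK293T line under PDE4 inhibition. Values are scaled between buffer-only and 29 nM porcine relaxin, and EC50s come from standard Hill equation fits.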
# pAkt inh: HTS Assay for Inhibitors of Akt Phophorylation: Primary Screen | AID 651550, 2012 | activity change, % for hits at 50 µM | 0.32% of 360,000 active | Neuro2A IGF-stimulated pAkt S473 HTRF, 20 min; hits give low values; in the data active = activity change below about -80%; inconclusive = mostly about -51% to -80%; also: % is scaled to controls: 0 for no effect and ±100 for the full control effect
#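 Neuro2A cells (4,500/well, DMEM with 0.5% FBS) were treated with compound at a single 50 µM final concentration, stimulated with 6 nM IGF for 20 min at 37 °C, and lysed. Phospho-Akt Ser473 was read by HTRF as 665/615 ratio ×10^4.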
# RXFP1 antag: qHTS Assay for Antagonists of the Relaxin Receptor RXFP1; HEK293-RXFP1, relaxin-stimulated cAMP HTRF, 30 min; hits give low values; 0.59% of 350,000 active; activity change, negative = inhibition, % at 57.5 µM; Relaxin receptor 1 (Homo sapiens), Q9HBX9;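 active = activity change of -60% or lower, but not beyond a set lower limit; inconclusive = change between -60% and -40%, or beyond the set limit; inactive = change above -40%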; also: % is scaled to controls: 0 for no effect and ±100 for the full control effect
# gsp antag: qHTS for Antagonists of gsp, the Etiologic Mutation Responsible for Fibrous Dysplasia/McCune-Albright Syndrome: qHTS; gsp-mutant cells, cAMP HTRF, 30 min; Potency, µM (titrated, usually from 76.9 µM), without a hit: at the top dose activity change, negative = inhibition, most hits filed as inhibitors; 0.4% of 340,000 active; AID 624288, 2012; calls by dose curve; cell line not stated here;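 also: intracellular cAMP measured with PDE inhibitor Ro 20-1724 present during compound exposure; potency is read from the fitted curve at half-maximal effect; % is scaled to controls: 0 for no effect and ±100 for the full control effect; nearly all actives have a fitted effect of over 65% in size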
#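 HTRF cAMP measurement after 30 min RT detection following 30 min, 37C compound treatment alongside […] (added as 300 uM solution) in G418-selected cells seeded at 2000/well and grown 16–24 h.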
# gsp agonist: qHTS for Agonist of gsp, the Etiologic Mutation Responsible for Fibrous Dysplasia/McCune-Albright Syndrome: qHTS; gsp mutant cells, cAMP HTRF, 30 min; Potency, µM (series often up to 76.9 µM), without a hit: top-dose activation (cAMP increase), usual class: activators; 0.13% of 340,000 active; AID 624287, 2012; active = well fitted activation curve with a large enough effect; inconclusive = small, poorly fitted or top-dose-only effect, or another doubt; inactive = no such curve, though single readings can be large or run the other way; cell line not stated here;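 also: phosphodiesterase inhibitor Ro 20-1724 added with compounds to block cAMP breakdown; potency is read from the fitted curve at half-maximal effect; nearly all actives have a fitted effect of over 60% in size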
#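 Cells stably selected in G418 were plated at 2000/well, grown 16-24 hr, then given compounds in DMSO with the PDE inhibitor […] (300 uM solution added) for 30 min at 37C; cAMP was read by HTRF.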
# * marks the source's active call; other numbers are inactive results; i = inactive; u = inconclusive; x = no result given; ! = a repeat was not active; [ ] = another dose, or the depositor's remark.
SMILES,RXFP1 agonist,pAkt inh,RXFP1 antag,gsp antag,gsp agonist
O=C(CS(=O)Cc1ccco1)NC/C=C\COc1cc(CN2CCCCC2)ccn1 (stereo unspecified),x,x,-12,x,x
Cc1ccc2c(c1)sc1nc(-c3cc4cc(Cl)ccc4oc3=O)cn12,3%,x,9,x,x
O=C1C(=O)N(CCCN2CCOCC2)C(c2ccc(Cl)cc2)/C1=C(\O)c1ccc2c(c1)OCCO2 (stereo unspecified),u,i,29,28%,11µM*
Cc1ccc(-c2nn(-c3ccccc3)cc2/C=N/O)cc1,6%,i,-64*,11%,-4%
COc1ccc(-c2cn3nc(N4CCCC(C(=O)Nc5ccccc5F)C4)sc3n2)cc1 (stereo unspecified),0%,x,-13,x,x
N#Cc1ccccc1NC(=O)CN1CCN(Cc2ccccc2)CC1,0%,i,-6,35µM*,0%[15.4 µM]
O=C1C=CC(=O)N1c1ccc2c(c1)C(NC(=O)C(F)(F)F)c1ccccc1-2 (stereo unspecified),x,i,-97*,7%,0%
O=c1c2ccccc2[nH]c(=S)n1CCc1ccccc1,-1%,i,-11,11%,-15%
CC(C)C[C@@H]1[C@H](c2ccccc2)OC(=O)N1CCCN1CCCCCC1,x,x,-13,x,x
Cc1ccc2nc(Cl)c(/C=N/NC(=O)c3ccccc3O)cc2c1,1%,i,-11,35µM*,-11%
COc1ccc(/C=C2/SC(=O)N(CCNC(=O)C3COc4ccccc4O3)C2=O)cc1 (stereo unspecified),1%,i,-17,u,-11%
Cc1ccc2nc(N)[nH]c(=O)c2c1Sc1ccncc1,x,x,20,x,x
CC(=O)c1ccc2c3c(cccc13)CC2,1%,i,-7,-3%,-54%
Cn1c(N=Nc2ccc(N3CCOCC3)cc2)[n+](C)c2ccccc21,-13%,i,-107*,u,0%[15.4 µM]
Cc1ccc(/C=N/NC(=O)c2cc3c(ccc4ccccc43)o2)o1,4%,i,-5,-8%,-26%
CCc1ccc(NC(=O)CCC(=O)c2ccccc2)cc1,-3%,i,3,35µM*,-5%
O=C(O)CCCC(=O)Nc1nc(-c2ccc(F)cc2)cs1,0%,-115%*,-3,2%,1%
Cc1ccc(NC(=O)/C(=C/c2ccco2)c2ccccc2)c(C)c1,-1%,-129%*,-25,-22%,-34%
CCc1cccc(C)c1NC(=O)CSc1nnc(CCCOc2ccc(Cl)cc2Cl)n1C,0%,i,-12,10µM*,-8%
CCOC(=O)N1CCN(CC(=O)Nc2ccc([N+](=O)[O-])cc2C(=O)Nc2ccccc2F)CC1,-2%,i,2,28µM*,10%
Cc1cc(C)n2nc(C(=O)N3CCN(c4ccc([N+](=O)[O-])cc4)CC3)nc2n1,24%,i,x,11µM*,26%
COc1ccc(Cl)cc1NC(=O)c1c(NCc2cccs2)sc2c1CCCC2,2%,x,-9,x,x
CC1(C)NC(=O)N(CC(=O)OCC(=O)c2ccc(Br)s2)C1=O,x,i,15,14%,10µM*
O=C(c1cnc(N2CCCCC2)c2ccccc12)N1CCN(c2ccc(Cl)cc2)CC1,0%,x,u,x,x
CC(=O)N(CC(=O)N(C)C)c1ccccc1,x,x,13,x,x
SMILES,RXFP1 agonist,pAkt inh,RXFP1 antag,gsp antag,gsp agonist
Cc1ccc(NC(=O)Cn2cc(C(=O)C3CC3)c3ccccc32)cc1,10µM*!,i,-2,9%,17%[15.4 µM]
CC(=O)c1c(C)nc(C)nc1NC(=O)C(C)C,1%,-124%*,0,13%,-4%
CC(=O)C1=C(c2ccc(F)cc2)N(C(C)=O)n2c(nnc2C2CCCCC2)S1,1%,x,1,x,x
O=C(COC(=O)COc1ccc(Cl)cc1)NCCNC(=O)COC(=O)COc1ccc(Cl)cc1,0%,i,-72*,-3%,-2%[15.4 µM]
CCN(CC)c1ccc(NC(=O)COCc2cc(-c3ccc4c(c3)OCO4)on2)c(C)c1,0%,x,-34,x,x
CCOCC(=O)Nc1ccc(C)c(Cl)c1,1%,-129%*,-10,17%,-1%
CCCCC(=O)Nc1nc(C)c(C(C)=O)s1,8%,i,x,6%,u
Cc1ccc2nc(SCCCCOc3ccccc3)[nH]c2c1,4%,i,-3,40µM*,-4%
CCOC(=O)c1sc(=NC(=O)c2ccc(C)cc2)n(C)c1C,18%,i,-17,-11%,10%[15.4 µM]
CCCN(Cc1cccs1)C(=O)Nc1cc(C)cc(C)c1,-4%,x,-14,x,x
NS(=O)(=O)c1cccc(NC(=O)CSc2ncnc3ccccc23)c1,25µM*,i,2,-8%,u
Cc1c(N=Nc2c(-c3ccc([N+](=O)[O-])cc3)[nH]n(C(N)=S)c2=O)cccc1[N+](=O)[O-],-2%,i,-24,8.9µM*,-16%
O=C(Nc1ccc(S(=O)(=O)NC2=NCCCCC2)cc1)c1ccc(Cl)c([N+](=O)[O-])c1,x,i,0,-11%,-8%
N#CC1=C(N)OC2=C(C(=O)CC(c3ccco3)C2)C1c1ccc(OCc2c(F)cccc2Cl)cc1 (stereo unspecified),1%,-112%*,-24,-13%,-1%
CCOc1ccccc1NC(=O)N1CC(CC)Oc2ccccc21 (stereo unspecified),-1%,x,-80*,x,x
Cc1cc(C)nc(SCc2nnc(SCC(=O)Nc3ccc(C)c(C)c3)n2Cc2ccco2)n1,-2%,-110%*,17,-14%,19%
Cc1nc2n(c(=O)c1CCN1CCC(C(=O)c3ccc(F)cc3)CC1)CCS2,x,x,44,x,x
O=C(C1CC1)N1CCc2cc(Br)cc(S(=O)(=O)N3CCCCCC3)c21,-1%,i,2,-35%,11%
COC(=O)CSc1nnc(-c2ccc(NS(=O)(=O)c3ccccc3)cc2)o1,3%,-111%*,-8,-18%[15.4 µM],9%
CCC(=O)Nc1ccccc1C(=O)OCc1ccc(C(=O)c2ccccc2)cc1,2%,i,-4,u,-63%
